# “And” between values parts separate entries of the source, which are not always exact repeats. Equal values may be shown once. Results filed as inconclusive are left out. Entries that show only a call come without a potency. Some compounds were tested as several samples or in several runs, with calls that do not always agree. The source made the active and inactive calls. Unless noted, the call rests on the fitted dose curve.
# Experiments:
# [1] = biological target: Bile acid receptor (Homo sapiens) (UniProt Q96RI1); test: qHTS assay for small molecule antagonists of farnesoid X receptor signaling (AID 588526)
# Outline: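 Concentration-response titrations were fitted to the Hill equation for half-maximal inhibition and maximal response, with data normalised to 50 uM chenodeoxycholic acid and DMSO control wells. Cells: FXR-UAS-bla HEK293T, dialyzed FBS.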
# [2] = biological target: Glucocorticoid receptor (Homo sapiens) (UniProt P04150); test: qHTS assay for small molecule agonists of glucocorticoid receptor signaling (AID 588532; active means well fitted curve in the direction sought with a large enough effect in the signal ratio, with a control signal flat; the % refers to the signal ratio); details: HeLa MMTV-bla, beta-lactamase ratio, agonist, 18 h; stronger effect = higher value; percent of dexamethasone control, DMSO zero
# Outline: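 Titration series, up to 92 uM, applied to GRE-bla HeLa cells for 18 h at 37 C. Detection by CCF4 FRET substrate after 2 h at RT.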
# [3] = biological target: Glucocorticoid receptor (Homo sapiens) (UniProt P04150); test: qHTS assay for small molecule antagonists of glucocorticoid receptor signaling (AID 588533; active means well fitted inhibition curve with a large enough effect in the signal ratio, with a control signal flat, not every such curve was filed as active; the % refers to the signal ratio;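 further: cells stimulated with 2 nM dexamethasone as agonist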; further: potency means the concentration at half of the fitted maximal effect)
# Outline: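 Antagonist-mode qHTS: compound titrations added to GRE-bla HeLa cells, then dexamethasone 2 nM final; 18 h, 37 C. CCF4 FRET fluorescence normalized to dexamethasone and DMSO; IC50 from Hill fit.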
# [4] = qHTS assay for small molecule antagonists of peroxisome proliferator-activated receptor delta signaling (AID 588535; active means well fitted inhibition curve with a large enough effect in the signal ratio, with a control signal flat, not every such curve was filed as active; the % refers to the signal ratio; further: potency means the concentration at half of the fitted maximal effect;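 on max response: cells co-treated with a PPAR-delta agonist as stimulator during compound exposure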); details: HEK293T PPARd-UAS-bla, beta-lactamase FRET ratio, 18 h; 460 nm channel
# Outline: (§1)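 GeneBLAzer PPAR-delta-UAS-bla HEK293T cells in medium with 2% charcoal/dextran FBS were preincubated 5 hrs at 37 C, then given compounds, incubated 18 hrs at 37 C, and read by CCF4 beta-lactamase fluorescence; IC50 from Hill fits.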
# [5] = biological target: Peroxisome proliferator-activated receptor delta (Homo sapiens) (UniProt Q03181); test: as above
# Outline: as §1
# [6] = biological target: Peroxisome proliferator-activated receptor gamma (Homo sapiens) (UniProt P37231); test: qHTS assay for small molecule agonists of peroxisome proliferator-activated receptor gamma signaling (AID 588536; active means well fitted curve in the direction sought with a large enough effect in the signal ratio, with a control signal flat, not every such curve was filed as active; the % refers to the signal ratio)
# Outline: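 PPAR-gamma-UAS-bla HEK293 cells in medium with 1% charcoal/dextran-treated FBS were exposed to compounds for 16 h at 37 C. Beta-lactamase activity was read with CCF4 substrate (405 nm excitation, 460/530 nm emission).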
# [7] = biological target: Peroxisome proliferator-activated receptor gamma (Homo sapiens) (UniProt P37231); test: qHTS assay for small molecule antagonists of peroxisome proliferator-activated receptor gamma signaling (AID 588537; active means well fitted inhibition curve with a large enough effect in the signal ratio, with a control signal flat, not every such curve was filed as active; the % refers to the signal ratio; further: potency means the concentration at half of the fitted maximal effect)
# Outline: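 PPAR-gamma-UAS-bla HEK293 cells (3000/well, 1% charcoal/dextran-stripped FBS) were preincubated 6-6.5 h at 37 C, given titrated compounds, then stimulated with 50 nM rosiglitazone for 16 h. Beta-lactamase activity was read with CCF4 dye; IC50 came from Hill fits.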
# [8] = biological target: Vitamin D3 receptor (Homo sapiens) (UniProt P11473); test: qHTS assay for small molecule antagonists of vitamin D receptor signaling (AID 588541);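 further: receptor activated by calcitriol during compound treatment; series mostly up to about 77 µM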
# Outline: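 VDR-UAS-bla HEK293T cells (2000/well, 2% charcoal-stripped FBS) were treated with titrated compounds plus 1-alpha,25-dihydroxyvitamin D3 (50 nM or 3 nM final) for 16 h at 37 C. CCF4 beta-lactamase fluorescence was read; Hill fits gave IC50.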
# [9] = biological target: Vitamin D3 receptor (Homo sapiens) (UniProt P11473); test: qHTS assay for small molecule agonists of vitamin D receptor signaling (AID 588543)
# Outline: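 Reporter cells (HEK293T, VDR-UAS-bla) were seeded in medium with 2% charcoal-stripped serum and incubated 5 h, then compounds in concentration series were added for 16 h at 37 °C. Stimulation was scaled between DMSO basal and 50 nM 1α,25-dihydroxyvitamin D3.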
# [10] = qHTS assay for small molecule agonists of retinoid X receptor alpha signaling (AID 588544); details: HEK293T RXRa-UAS-bla, beta-lactamase reporter, 18 h; 530 nm emission
# Sequence of Bile acid receptor (Homo sapiens) (Q96RI1 whole entry, looked up): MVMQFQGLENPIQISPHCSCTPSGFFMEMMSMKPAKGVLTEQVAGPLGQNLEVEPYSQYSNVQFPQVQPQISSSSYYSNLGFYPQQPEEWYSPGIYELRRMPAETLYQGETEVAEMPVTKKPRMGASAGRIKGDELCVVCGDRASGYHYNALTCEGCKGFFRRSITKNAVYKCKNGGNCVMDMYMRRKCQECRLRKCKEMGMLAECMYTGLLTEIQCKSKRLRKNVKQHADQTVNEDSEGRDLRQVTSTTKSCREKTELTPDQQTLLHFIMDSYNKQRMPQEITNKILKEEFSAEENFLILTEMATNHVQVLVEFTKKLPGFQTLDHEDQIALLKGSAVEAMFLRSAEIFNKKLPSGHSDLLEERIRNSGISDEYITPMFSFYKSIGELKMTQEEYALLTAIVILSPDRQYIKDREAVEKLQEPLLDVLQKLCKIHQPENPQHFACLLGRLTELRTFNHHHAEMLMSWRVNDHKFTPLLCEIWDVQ
# Sequence of Peroxisome proliferator-activated receptor delta (Homo sapiens) (Q03181 whole entry, looked up): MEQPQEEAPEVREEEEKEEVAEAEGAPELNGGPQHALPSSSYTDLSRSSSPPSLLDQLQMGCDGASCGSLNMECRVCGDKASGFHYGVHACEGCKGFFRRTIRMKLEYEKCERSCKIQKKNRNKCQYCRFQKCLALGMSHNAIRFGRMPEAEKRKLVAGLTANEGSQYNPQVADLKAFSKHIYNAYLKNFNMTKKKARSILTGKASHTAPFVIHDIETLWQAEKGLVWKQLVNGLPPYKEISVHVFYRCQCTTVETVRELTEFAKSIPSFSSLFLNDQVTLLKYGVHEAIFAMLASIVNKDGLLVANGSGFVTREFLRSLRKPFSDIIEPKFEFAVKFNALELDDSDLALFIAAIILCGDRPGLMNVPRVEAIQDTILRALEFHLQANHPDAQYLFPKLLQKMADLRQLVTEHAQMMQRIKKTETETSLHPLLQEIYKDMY
SMILES,outcome [1],activation [2],Potency [3],max response [4],Potency [5],outcome [6],Potency [7],outcome [8],outcome [9],max response [10]
c1ccc2sc(SSc3nc4ccccc4s3)nc2c1,inactive,0.623% (inactive) and -1.23% (inactive),inactive,2.19%,inactive,inactive,inactive,inactive,inactive,3.36% and -4.21%
O=C(O)[C@H](O)[C@@H](O)[C@H](O)[C@H](O)CO,,,,8.66%,inactive,inactive,inactive,inactive,inactive,-12.4%
Nc1ccc([N+](=O)[O-])cc1O,,-6.1% (inactive) and -0.626% (inactive),,4.75% and -17.9%,inactive,,,inactive,inactive,5.77%
O=C(O)/C=C\C(=O)O,,-2.26% (inactive),inactive,-10.6%,inactive,,,inactive,inactive,-5.8%
O=C(Nc1ccccc1)c1cc([N+](=O)[O-])ccc1Cl,inactive,-2.03% (inactive),inactive,15.1%,inactive,,,,,
COc1cc(/C=C/C(=O)CC(=O)/C=C/c2ccc(O)c(OC)c2)ccc1O,,-12.9% (inactive),,,,,,,,
Nc1ccc(O)c(C(=O)O)c1,inactive,1.83% (inactive) and -3.75% (inactive),inactive,9.11%,inactive,inactive,inactive,inactive,inactive,-5.65% and -3.05%
O=C1CN(/N=C/c2ccc([N+](=O)[O-])o2)C(=O)N1,,2.61% (inactive),inactive,,,,,inactive,inactive,
NCCO,,1.21% (inactive),inactive,,,,,,,-11.3%
CN(C)c1ccc(N=NS(=O)(=O)O)cc1,,14.4% (inactive) and -3.49% (inactive),,49.1%,inactive,,,inactive,inactive,-5.77%
CCCOC(=O)c1ccc(O)cc1,inactive,-2.28% (inactive) and -1.56% (inactive),inactive,7.9% and -17%,inactive,inactive,inactive and 35.5 µM (active),inactive,inactive,-11.1% and -2.66% and -11%
Nc1cc(-c2ccncc2)c[nH]c1=O,,-4.52% (inactive),inactive,50.9%,inactive,inactive,inactive,inactive,inactive,3.04%
CC1(C)S[C@@H]2[C@H](NC(=O)[C@H](N)c3ccccc3)C(=O)N2[C@H]1C(=O)O,,,,,,inactive,,,,-24.6%
C=CCCCCCCCCC(=O)O,,-3.95% (inactive),inactive,,,inactive,,inactive,inactive,-10%
O=C(O)c1ccccc1Nc1cccc(C(F)(F)F)c1,,-19% (inactive),inactive,,,inactive,,inactive,inactive,
CC(C)OC(=O)c1cc(C(=O)OC(C)C)cc([N+](=O)[O-])c1,,-0.933% (inactive),inactive,31.8%,inactive,,,inactive,inactive,

SMILES,outcome [1],activation [2],Potency [3],max response [4],Potency [5],outcome [6],Potency [7],outcome [8],outcome [9],max response [10]
N=C1N=C(N)c2cc3ccccc3cc21,,0.184% (inactive),,,,,,inactive,inactive,12.6%
CCCCCCCCCCCCCCCC(=O)OC(C)C,,,,-23.5%,inactive,,,inactive,inactive,0.385%
CN1CCC[C@H]1c1cccnc1,,,,,,inactive,inactive,inactive,inactive,
Oc1ccccc1O,,-6.14% (inactive),,,,inactive,,,inactive,7.41%
c1cnc2c(c1)ccc1cccnc12,,,,-78.3%,17.8 µM (active),,,,inactive,
CCCCCCCCCCCCCCCCCC(=O)O,,,,,,inactive,inactive,,,13.3% and -12.8% and -7.59%
O=C(O)c1cc(O)c(O)c(O)c1,,2.04% (inactive),,19.5%,inactive,inactive,inactive,inactive,inactive,4.26%
Nc1nc2ccc([N+](=O)[O-])cc2s1,,,,42.6%,inactive,inactive,,inactive,inactive,
Nc1ccc(O)c([N+](=O)[O-])c1,,3.32% (inactive),inactive,41.6% and 11.8%,inactive,,inactive,inactive,inactive,-11.3%
O=c1cc(-c2ccccc2)oc2ccccc12,,-9.59% (inactive) and -14.8% (inactive),,43.6%,inactive,inactive,,inactive,inactive,18.8%
S=c1[nH]c2ccccc2s1,inactive,-4.66% (inactive) and -1.91% (inactive),inactive,9.56%,inactive,,inactive,inactive,inactive,-3.92%
C#C[C@]1(O)CC[C@H]2[C@@H]3CCc4cc(O)ccc4[C@H]3CC[C@@]21C,,-1.88% (inactive),10 µM (active) and 12.6 µM (active),-35.1% and -42.8%,inactive,,,,,
O=C(OCc1ccccc1)c1ccccc1,inactive,-9.71% (inactive),inactive,18.5%,inactive,inactive,inactive,inactive,inactive,2.86%
CC(C)NCC(O)COc1cccc2ccccc12 (configuration not stated),inactive,,,-13.8% and 28.5%,inactive,inactive,inactive,inactive,inactive,16.9% and 0.479%
CN(C)CCC(c1ccc(Cl)cc1)c1ccccn1 (configuration not stated),,0.717% (inactive),inactive,,,inactive,,,,8.67%
COc1cc(CNC(=O)CCCC/C=C/C(C)C)ccc1O,inactive,-1.19% (inactive) and -3.69% (inactive),inactive,7.93% and 37.4%,inactive,,inactive,inactive,inactive,3.03% and 16.9%

# Source: PubChem BioAssay (NCATS)
